Test results published in PubChem BioAssay (Tox21).
The source made the active and inactive calls. Where a call stands in place of a potency, no number is given. Calls come from the whole dose curve.

assay: G protein-coupled receptor (GPCR) small molecule agonists, calcium flux assay: HEK293 wild type cell line counter screen (AID 1920065); conditions: HEK293 WT calcium flux, fluorescence, agonist mode; series mostly up to 57.6 µM
Source text: U.S. Tox21 Program National Center for Advancing Translational Sciences [NCATS] Division of Preclinical Innovation [DPI] U.S. Environmental Protection Agency [EPA] National Institutes of Environmental Health Sciences [NIEHS] National Toxicology Program [NTP] U.S. Food and Drug Administration [FDA] Assay overview: The increased intracellular calcium release that occurred upon G protein-coupled receptor (GPCR) activation led to the frequent use of calcium flux assays to detect GPCR activation. For the purpose of studying and screening compounds that may activate GPCR, receptor-overexpressing models were typically generated using Hek293 wild-type (WT) cells. In order to eliminate the compounds that may have induced calcium release for non-specific activation, a counter-assay utilizing calcium flux on Hek293 WT cells was performed. The data were formulated in order to serve as a control for any calcium flux detection utilizing Hek293 cells with either GPCR overexpression or gene modification. The procurement of Hek293 WT cells from ATCC. Fluorescence intensity can be utilized to determine the activation of the compound in a calcium flux assay. As a counter control, this cell line was utilized to screen the Tox21 10K compound library.
Assay Protocol Summary: Hek293 cells were dispensed at 1500cells/4uL/well in 1536-well black wall/clear bottom plates using a multidrop dispenser. After the assay plates were incubated at a 37 C/5% CO2 incubator for 18 hours, 4 uL of Calcium Dye Solution was added to each well. The plates were incubated at 37 C for 1 hour. For agonist mode, 23 nL of compounds dissolved in DMSO, positive control (ATP) or DMSO only was transferred to the assay plate by a pin tool station. The fluorescence intensity in the plates was measured using FDSS 7000EX kinetic plate reader with a filter set of Ex/Em=480/540 for 3 min at 1 sec intervals. Each test compound was measured at 15 concentrations and in triplicates.

Row | SMILES | Potency
1 | Cc1cccc(N)c1 | inactive
2 | C[N+]1(C)CCCCC1 | inactive
3 | C[C@]12C=CC3=C4CCC(=O)C=C4CC[C@H]3[C@@H]1CC[C@@H]2O | inactive
4 | CNC(=O)CSP(=S)(OC)OC | inactive
5 | Oc1ccc(Cl)cc1Cl | inactive
6 | Clc1nc(Cl)nc(Cl)n1 | inactive
7 | CC(Cl)C(=O)O (stereo not given) | inactive
8 | CC1(C)C(C=C(Cl)Cl)C1C(=O)OC(C#N)c1cccc(Oc2ccccc2)c1 (stereo not given) | inactive
9 | O=c1oc2ccccc2c(O)c1C(CC(O)c1ccc(-c2ccc(Br)cc2)cc1)c1ccccc1 (stereo not given) | inactive
10 | Clc1cccc(Cl)c1Cl | inactive
11 | CCN(CC)Cc1nccn1-c1ccc([N+](=O)[O-])cc1C(=O)c1ccccc1Cl | inactive
12 | ClCC(Br)CBr (stereo not given) | inactive
13 | CCCCCCCCCCCCCCCCCC(=O)O | inactive
14 | N#Cc1ccncc1 | inactive
15 | CC(=[OH+])/C=C(/C)[O-].CC(=[OH+])/C=C(\C)[O-].CC(=[OH+])/C=C(\C)[O-].[Al] | inactive
16 | C[N+](C)(C)Cc1ccccc1 | inactive
17 | Nc1c(Br)cc([N+](=O)[O-])cc1[N+](=O)[O-] | inactive
18 | COc1ccc(O)c(C(C)(C)C)c1 | inactive
19 | Oc1ccccc1-c1ccccc1 | inactive
20 | CCC(C)c1cc([N+](=O)[O-])cc([N+](=O)[O-])c1O (stereo not given) | inactive

Row | SMILES | Potency
21 | c1cc2c(c(N3CCNCC3)c1)OCCO2 | inactive
22 | C(=NC1CCCCC1)=NC1CCCCC1 | inactive
23 | CN(C)c1ccc(N(C)C)cc1 | inactive
24 | CN(C)C(=O)C(c1ccccc1)c1ccccc1 | inactive
25 | CNC(=O)Oc1ccccc1C1OCCO1 | inactive
26 | COC(=O)c1cncn1C(C)c1ccccc1 (stereo not given) | inactive
27 | Clc1ccc(C2(Cn3cncn3)OCCO2)c(Cl)c1 | inactive
28 | S=C=S | inactive
29 | CN(C)CCC#N | inactive
30 | COC(=O)NC(=S)Nc1ccccc1NC(=S)NC(=O)OC | inactive
31 | CCCCCCCCCCCCCCCC[N+](C)(C)C | inactive
32 | c1ccc(N2CCNCC2)cc1 | inactive
33 | O=C1C=CC(=O)C=C1 | inactive
34 | CCCC(=O)Cl | inactive
35 | ClC1C(Cl)C(Cl)C(Cl)C(Cl)C1Cl (stereo not given) | inactive
36 | CNc1cnn(-c2cccc(C(F)(F)F)c2)c(=O)c1Cl | inactive
37 | CCOC(=O)Nc1cccc(OC(=O)Nc2ccccc2)c1 | inactive
38 | CCCCCCCCCCCCCl | inactive
39 | O=c1ccc(=O)[nH][nH]1 | inactive
40 | O=NN(c1ccccc1)c1ccccc1 | inactive
